Laboratory results taken from PubChem BioAssay AID1159580 (chemical genetic matrix, 2015).
Screen size: about 5,500 compounds; about 2,000 (36%) were called active. Not shown: some 18% with an inconclusive outcome. No stated cut-off is given here; in the data, active means normalized growth mostly below about 0.91 (no sharp cut-off); inconclusive means no clear call, values can overlap the other calls; inactive means mostly above about 0.92. This is one part of the list.

Assay: chemical genetic growth profiling, strain panel (AID 1159580);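 further: tested at 20 µM; growth read once vehicle control cultures reached saturation at 30 °C; 1 = growth at the plate median or of vehicle wells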
Conditions: growth OD

Measured: normalized growth

C#C[C@]1(O)CCC2C3CCC4=CC(=O)CC[C@@H]4C3CC[C@@]21CC (stereo not given in full)
active: S. cerevisiae deletion strains, locus YLR262C, strain YPT6 (second series), stronger effect = lower value 0.829
inactive: S. cerevisiae deletion strains, locus YJR066W, strain TOR1, stronger effect = lower value 0.91 | S. cerevisiae deletion strains, locus YKL009W, strain mrt4, stronger effect = lower value 0.96 | S. cerevisiae deletion strains, locus YKL068W, stronger effect = lower value 0.999 | S. cerevisiae deletion strains, locus YKL085W, strain MDH1 (second series), stronger effect = lower value 0.988 | S. cerevisiae deletion strains, locus YKL085W, strain MDH1, stronger effect = lower value 0.988 | S. cerevisiae deletion strains, locus YKL160W, strain elf1, stronger effect = lower value 0.988 | S. cerevisiae deletion strains, locus YKL190W, strain CNB1, stronger effect = lower value 1.01 | S. cerevisiae deletion strains, locus YKR001C, strain vps1, stronger effect = lower value 1 | S. cerevisiae deletion strains, locus YKR026C, strain gcn3, stronger effect = lower value 1 | S. cerevisiae deletion strains, locus YKR091W, strain srl3, stronger effect = lower value 0.993 | S. cerevisiae deletion strains, locus YLL001W, strain dnm1, stronger effect = lower value 0.987 | S. cerevisiae deletion strains, locus YLL026W, stronger effect = lower value 1 | S. cerevisiae deletion strains, locus YLL041C, strain sdh2, stronger effect = lower value 0.99 | S. cerevisiae deletion strains, locus YLR027C, strain aat2, stronger effect = lower value 0.989 | S. cerevisiae deletion strains, locus YLR039C, strain RIC1, stronger effect = lower value 0.949 | S. cerevisiae deletion strains, locus YLR058C, strain SHM2, stronger effect = lower value 0.998 | S. cerevisiae deletion strains, locus YLR102C, strain apc9, stronger effect = lower value 0.992 | S. cerevisiae deletion strains, locus YLR113W, strain HOG1, stronger effect = lower value 0.946 | S. cerevisiae deletion strains, locus YLR221C, strain rsa3, stronger effect = lower value 0.997 | S. cerevisiae deletion strains, locus YLR258W, strain gsy2, stronger effect = lower value 1 | S. cerevisiae deletion strains, locus YLR262C, strain YPT6, stronger effect = lower value 0.903 | S. cerevisiae deletion strains, locus YLR268W, strain sec22, stronger effect = lower value 0.958 | S. cerevisiae deletion strains, locus YLR320W, strain mms22, stronger effect = lower value 0.96 | S. cerevisiae deletion strains, locus YLR330W, strain CHS5, stronger effect = lower value 0.991 | S. cerevisiae deletion strains, locus YLR342W, strain FKS1 (second series), stronger effect = lower value 0.983 | S. cerevisiae deletion strains, locus YLR342W, strain FKS1, stronger effect = lower value 0.985 | S. cerevisiae deletion strains, locus YLR357W, strain rsc2, stronger effect = lower value 1.06 | S. cerevisiae deletion strains, locus YLR370C, strain arc18, stronger effect = lower value 0.984 | S. cerevisiae deletion strains, locus YLR371W, strain rom2, stronger effect = lower value 0.992 | S. cerevisiae deletion strains, locus YLR384C, strain iki3, stronger effect = lower value 0.992 | S. cerevisiae deletion strains, locus YLR418C, strain cdc73, stronger effect = lower value 1.03 | S. cerevisiae deletion strains, locus YML016C, strain PPZ1, stronger effect = lower value 0.989 | S. cerevisiae deletion strains, locus YML032C, strain rad52, stronger effect = lower value 0.977 | S. cerevisiae deletion strains, locus YML120C, strain ndi1, stronger effect = lower value 1.01 | S. cerevisiae deletion strains, locus YML124C, strain tub3, stronger effect = lower value 0.988 | S. cerevisiae deletion strains, locus YMR058W, strain fet3, stronger effect = lower value 0.987 | S. cerevisiae deletion strains, locus YMR078C, strain ctf18, stronger effect = lower value 0.989 | S. cerevisiae deletion strains, locus YMR125W, strain sto1, stronger effect = lower value 1 | S. cerevisiae deletion strains, locus YMR129W, stronger effect = lower value 0.983 | S. cerevisiae deletion strains, locus YMR205C, strain PFK2, stronger effect = lower value 0.989 | S. cerevisiae deletion strains, locus YMR223W, strain ubp8, stronger effect = lower value 0.987 | S. cerevisiae deletion strains, locus YMR231W, strain pep5, stronger effect = lower value 0.999 | S. cerevisiae deletion strains, locus YMR307W, strain GAS1, stronger effect = lower value 1.12 | S. cerevisiae deletion strains, locus YNL067W, strain RPL9B, stronger effect = lower value 1.01 | S. cerevisiae deletion strains, locus YNL071W, strain lat1, stronger effect = lower value 0.992 | S. cerevisiae deletion strains, locus YNL128W, strain TEP1, stronger effect = lower value 0.988 | S. cerevisiae deletion strains, locus YNL153C, strain GIM3, stronger effect = lower value 1.01 | S. cerevisiae deletion strains, locus YNL183C, strain NPR1, stronger effect = lower value 0.922 | S. cerevisiae deletion strains, locus YNL209W, strain ssb2, stronger effect = lower value 0.993 | S. cerevisiae deletion strains, locus YNL233W, strain BNI4, stronger effect = lower value 0.992 | S. cerevisiae deletion strains, locus YNL248C, strain rpa49, stronger effect = lower value 1 | S. cerevisiae deletion strains, locus YNL250W, strain rad50, stronger effect = lower value 0.988 | S. cerevisiae deletion strains, locus YNL271C, strain bni1, stronger effect = lower value 0.982 | S. cerevisiae deletion strains, locus YNL298W, strain CLA4, stronger effect = lower value 0.961 | S. cerevisiae deletion strains, locus YNL307C, strain MCK1, stronger effect = lower value 0.98 | S. cerevisiae deletion strains, locus YNL322C, strain KRE1 (second series), stronger effect = lower value 1 | S. cerevisiae deletion strains, locus YNR049C, strain mso1, stronger effect = lower value 1 | S. cerevisiae deletion strains, locus YNR052C, strain pop2, stronger effect = lower value 0.964 | S. cerevisiae deletion strains, locus YOL006C, strain TOP1, stronger effect = lower value 1.03 | S. cerevisiae deletion strains, locus YOL012C, strain htz1 1.51 | S. cerevisiae deletion strains, locus YOL147C, strain pex11, stronger effect = lower value 0.994 | S. cerevisiae deletion strains, locus YOR001W, strain rrp6, stronger effect = lower value 0.967 | S. cerevisiae deletion strains, locus YOR061W, strain CKA2, stronger effect = lower value 0.983 | S. cerevisiae deletion strains, locus YOR069W, strain VPS5, stronger effect = lower value 0.991 | S. cerevisiae deletion strains, locus YOR070C, strain gyp1, stronger effect = lower value 0.995 | S. cerevisiae deletion strains, locus YOR080W, strain dia2, stronger effect = lower value 0.996 | S. cerevisiae deletion strains, locus YOR083W, strain WHI5, stronger effect = lower value 0.997 | S. cerevisiae deletion strains, locus YOR106W, strain vam3, stronger effect = lower value 0.997 | S. cerevisiae deletion strains, locus YOR136W, strain idh2, stronger effect = lower value 0.991 | S. cerevisiae deletion strains, locus YOR144C, strain elg1, stronger effect = lower value 0.994 | S. cerevisiae deletion strains, locus YOR184W, strain ser1, stronger effect = lower value 0.912 | S. cerevisiae deletion strains, locus YOR231W, strain MKK1, stronger effect = lower value 0.983 | S. cerevisiae deletion strains, locus YOR265W, strain rbl2, stronger effect = lower value 1 | S. cerevisiae deletion strains, locus YOR270C, strain vph1, stronger effect = lower value 0.957 | S. cerevisiae deletion strains, locus YOR290C, strain snf2, stronger effect = lower value 0.98 | S. cerevisiae deletion strains, locus YOR316C, strain cot1, stronger effect = lower value 0.989 | S. cerevisiae deletion strains, locus YPL051W, strain arl3, stronger effect = lower value 0.979 | S. cerevisiae deletion strains, locus YPL055C, strain LGE1, stronger effect = lower value 1.04 | S. cerevisiae deletion strains, locus YPL078C, strain atp4, stronger effect = lower value 0.996 | S. cerevisiae deletion strains, locus YPL106C, strain sse1, stronger effect = lower value 1.06 | S. cerevisiae deletion strains, locus YPL240C, strain hsp82, stronger effect = lower value 1 | S. cerevisiae deletion strains, locus YPL241C, strain CIN2, stronger effect = lower value 1 | S. cerevisiae deletion strains, locus YPL256C, strain CLN2, stronger effect = lower value 0.963 | S. cerevisiae deletion strains, locus YPR119W, strain clb2, stronger effect = lower value 1 | S. cerevisiae deletion strains, locus YPR141C, strain kar3, stronger effect = lower value 0.983 | S. cerevisiae deletion strains, locus YPR163C, strain tif3, stronger effect = lower value 0.99 | S. cerevisiae deletion strains, locus YPR167C, strain met16, stronger effect = lower value 0.988 | S. cerevisiae deletion strains, strain wtn01, stronger effect = lower value 0.973 | S. cerevisiae strains, strain wild type, stronger effect = lower value 1.02
